Data reported in PubChem BioAssay (NCATS).
Unmarked numbers belong to inactive results. Inconclusive results are not listed. Entries that show only a call come without a potency. Active and inactive are the calls of the source. The call rests on the fitted dose curve; in most records, active means well fitted curve in the direction sought with a large enough effect; inconclusive means small, poorly fitted or top-dose-only effect, or another doubt; inactive means no such curve, though single readings can be large; an effect the other way counts as inactive or inconclusive. Bridge positions count the residues as written; N and C are the ends. Square brackets hold non-standard residues; d marks the D form. Side chains are listed from the residue outwards. Peptide text beside a SMILES is read from it. * marks the point of attachment. Phg(4-OMe) = COc1ccc([C@H](N)C(=O)O)cc1; d(aIle) = CC[C@H](C)[C@@H](N)C(=O)O; d(aThr) = C[C@@H](O)[C@@H](N)C(=O)O; NMeF = CN[C@@H](Cc1ccccc1)C(=O)O; Isobutyryl = CC(C)C(=O)*

How the values were obtained:
[1] = HPAF-II 24hr Apoptosis Induction qHTS against the NCATS CANVASS Library (AID 1347356)
In short: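 Caspase-Glo 3/7 luminescence, read after 15 min room-temperature development, measures apoptosis in HPAF-II cells treated 24 h at 37 degrees C with an 11-point concentration series; 500 cells/well; doxorubicin control.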

[2] = HEK293 24hr Apoptosis Induction qHTS against the NCATS CANVASS Library (AID 1347359)
In short: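 Caspase-3/7 activation measured as luminescence from the DEVD-based Caspase-Glo reagent, 15 min at room temperature, following 24-hour compound treatment of HEK293 cells.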

[3] = HPAF-II 18hr Apoptosis Induction qHTS against the NCATS CANVASS Library (AID 1347360)
In short: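 HPAF-II cells at 500/well were exposed for 18 h at 37 C to an 11-point compound series. Caspase-3/7 activity was read by Caspase-Glo luminescence after 15 min at RT.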

[4] = system: NAD(P)H diaphorase (Clostridium kluyveri); assay: Diaphorse counterscreen qHTS: Assay Interference Panel against the NCATS CANVASS Library (AID 1347362); further: potency means the concentration at half of the fitted maximal effect
In short: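 Counterscreen for coupling-enzyme interference: resorufin fluorescence from resazurin/NADH turnover, read after 5 min at room temperature. Compounds were tested over an 11-point series after 15 min dark preincubation with diaphorase in PBS-Tween.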

[5] = qHTS for ATAD5 Agonist screened against the NCATS CANVASS Library (AID 1347367);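 further: luciferase reporter driven by ATAD5 which rises upon DNA damage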
In short: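 Luciferase reporter under ATAD5 control, stably integrated in HEK293T cells (2000/well). Compounds (11 points) incubated 16 h at 37C; viability read first by CellTiter-Fluor, then luminescence reporting ATAD5 activation. MMS positive control.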

[6] = G06 Cancer Cell Toxicity qHTS against the NCATS CANVASS Library (AID 1347368); further: nearly all actives have a fitted effect of over 60% in size; further: potency means the concentration at half of the fitted maximal effect
In short: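 Viability measured by CellTiterGlo ATP luminescence after 72 hr at 37C, 5% CO2. Canine G06 glioma cells plated at 500/well. Compounds tested as 11-point qHTS titrations.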

[7] = qHTS for ATAD5 Antagonist screened against the NCATS CANVASS Library (AID 1347370); further: nearly all actives have a fitted effect of over 65% in size; further: potency means the concentration at half of the fitted maximal effect
In short: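 Compounds (11-point) co-dosed with 10 µM 5-FUrd for 16 h at 37 °C onto HEK293T-ATAD5 luciferase reporter cells. Viability measured by CellTiter-Fluor fluorescence, then ATAD5 reporter signal by luminescence.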

[8] = J3T Cancer Cell Toxicity qHTS against the NCATS CANVASS Library (AID 1347371); further: potency means the concentration at half of the fitted maximal effect
In short: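 Cytotoxicity read as CellTiterGlo ATP luminescence after 72 h incubation (37C, 5% CO2) of J3T canine glioma cells (500/well) with an 11-point compound series.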

[9] = target: Nuclear receptor subfamily 1 group I member 3 (Homo sapiens) (UniProt Q14994); assay: qHTS for Constitutive Androstane Receptor (CAR) Antagonist screened against the NCATS CANVASS Library (AID 1347372);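 further: cells stimulated with 50 nM CITCO agonist so inhibition reflects antagonism; series mostly up to about 46 µM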
Sequence of Nuclear receptor subfamily 1 group I member 3 (Homo sapiens) (Q14994 whole entry, looked up): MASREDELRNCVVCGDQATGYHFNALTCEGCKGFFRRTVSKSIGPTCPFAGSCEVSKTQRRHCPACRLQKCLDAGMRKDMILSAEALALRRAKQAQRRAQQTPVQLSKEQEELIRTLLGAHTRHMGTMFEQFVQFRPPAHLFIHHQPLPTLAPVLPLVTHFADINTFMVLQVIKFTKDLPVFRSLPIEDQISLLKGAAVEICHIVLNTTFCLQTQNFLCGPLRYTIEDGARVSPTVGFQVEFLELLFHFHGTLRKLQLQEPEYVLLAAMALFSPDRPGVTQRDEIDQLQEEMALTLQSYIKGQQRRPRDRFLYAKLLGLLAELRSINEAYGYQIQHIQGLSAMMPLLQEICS
In short: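 Antagonist mode: compound added alongside 50 nM CITCO to HepG2-hCAR-CYP2B6 reporter cells, 24hr at 37C. Viability by CellTiter-Fluor fluorescence, then CAR-driven luciferase by ONE-Glo luminescence.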

[10] = target: Nuclear receptor subfamily 1 group I member 3 (Homo sapiens) (UniProt Q14994); assay: qHTS for Constitutive Androstane Receptor (CAR) Agonist screened against the NCATS CANVASS Library (AID 1347373);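 further: every well also contained 1.5 µM PK11195 alongside the test compound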; further: potency means the concentration at half of the fitted maximal effect
In short: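 Agonist mode with 1.5uM PK11195 present: compounds for 24hr on HepG2-hCAR-CYP2B6 cells. CellTiter-Fluor fluorescence (ex 405, em 540 nm) gives viability; ONE-Glo luminescence reports CAR activation.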

[11] = qHTS for Hypoxia signaling pathway (HIF-1) agonists against the NCATS CANVASS Library (AID 1347375)
In short: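 Beta-lactamase reporter under HRE control in ME-180 cells; compounds (11-point qHTS series) added after 5 hrs plating, then 17 hrs at 37C. FRET substrate read after 2 hr; same-well CellTiter-Glo luminescence gave viability and normalization.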

[12] = 10-beta competent E. coli microbial cell viability qHTS against the NCATS CANVASS Library (AID 1347376); further: series mostly up to about 46 µM
In short: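 Read-out: BacTiter-Glo ATP luminescence, taken 20 min after reagent addition. Beforehand, 10-beta competent E. coli at 0.2 OD had been incubated overnight at 37C with compounds at 11 concentrations.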

[13] = Inflammasome Signaling qHTS Counterscreen: IL-1-beta AlphaLISA counterscreen against the NCATS CANVASS Library (AID 1347381);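 further: cell-free check with purified IL-1β in medium and no THP-1 cells; series mostly up to about 57 µM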
In short: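 Purified IL-1-beta (4 pg/well) + compound, 11-pt conc. series; acceptor beads 6 ug/mL + biotin-Ab 0.6 nM final, 1 h RT; SA-donor 24 ug/ml final, 30 min dark RT; read ex 680/em 615.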

[14] = Cytotoxicity qHTS for assessment of Hepg2 cells membrane integrity screened against the NCATS CANVASS Library (AID 1347387)
In short: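 Membrane damage quantified as fluorescent LDH-release signal (ex 560, em 590 nm) in HepG2 cells treated 5 hr at 37C. qHTS format, 11 concentrations spanning 0.59 nM - 46 uM final, cells plated at 2000 per well the night before.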

[15] = qHTS for Activators of p53 Stress Response Pathway screened against the NCATS CANVASS Library (AID 1347388)
In short: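 Beta-lactamase reporter driven by p53 response elements in HCT-116 cells, read as the 460 nm/530 nm emission ratio after CCF4 loading, following 16 h of exposure to an 11-point series. Cell viability was measured in the same wells by CellTiter-Glo luminescence.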

[16] = Secretion counterscreen for inhibitors of the SERCaMP assay screened against the NCATS CANVASS Library (AID 1347390);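 further: light from luciferase secreted into medium read as a measure of general secretion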; further: potency means the concentration at half of the fitted maximal effect
In short: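 SH-SY5Y cells with constitutively secreted GLuc reporter, 1000 cells/well, treated 20 h at 37C with compounds at 0.001 - 77 uM final; secreted luciferase read as luminescence after coelenterazine; Brefeldin A as positive control.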

[17] = qHTS for activators of dead-cell proteases activity screened against the NCATS CANVASS Library (AID 1347392);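 further: luminescence from protease leaking out of membrane-damaged cells cleaving impermeant substrate; rising signal means more cytotoxicity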
In short: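 Luminescent dead-cell protease readout (AAF-aminoluciferin, 15 min, room temperature) after 5 h compound treatment of HepG2 cells (2000/well, pre-attached 18 h). Eleven concentrations.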

[18] = Vero-766 cells viability qHTS against the NCATS CANVASS Library: Counterscreen for Zika virus inhibition assay (AID 1347394); further: nearly all actives have a fitted effect of over 60% in size; further: potency means the concentration at half of the fitted maximal effect
In short: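 Vero 766 cells (1000/well), without Zika virus, were exposed to compounds for 72 h at 37C. Viability was measured by CellTiter Glo luminescence. Media-only wells served as 100% inhibition.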

[19] = qHTS for H2AX Agonists against the NCATS CANVASS Library (AID 1347378)
In short: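 CHO-K1 cells (1000/well, overnight at 37C) exposed to compounds at several concentrations for 3 hr at 37C, 0.76% DMSO final. Lysates read by TR-FRET (phospho-H2AX S139 Eu-cryptate antibody / H2AX-d2 antibody) after 24 hr at room temperature; 665/615 nm ratio.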

[20] = qHTS assay for small molecule disruptors of mitochondrial membrane potential screened against the NCATS CANVASS Library (AID 1347389); further: nearly all actives have a fitted effect of over 60% in size; further: potency means the concentration at half of the fitted maximal effect
In short: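 Mitochondrial membrane potential in HepG2: 1 h compound treatment (11-point concentration series), 30 min m-MPI dye at 37C, then dual fluorescence of J-aggregates (ex 540/em 590) and monomers (ex 490/em 535); lower red/green ratio indicates depolarization.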

| Structure (SMILES) | outcome [1] | Potency [2] | Potency [3] | Potency [4] | Potency [5] | Potency [6] | Potency [7] | Potency [8] | Potency [9] | Potency [10] | outcome [11] | outcome [12] | outcome [13] | outcome [14] | Potency [15] | Potency [16] | Potency [17] | Potency [18] | Potency [19] | Potency [20] |
| --- | --- | --- | --- | --- | --- | --- | --- | --- | --- | --- | --- | --- | --- | --- | --- | --- | --- | --- | --- | --- |
| C[n+]1cc2cc(C(N)=O)[nH]c3c(=N)c(Cl)c(N)c1c23 | inactive | inactive | inactive | 15.3 µM (active) | inactive | 5.26 µM (active) | inactive | inactive | inactive | inactive | inactive | inactive | inactive | inactive | inactive | inactive | inactive | inactive | – | – |
| C=CC(CCCCC)C1C(=O)NC(=O)C1C(=O)C1C2C(C)CC(C(=O)O)CC2CC1(O)C(=O)/C=C/C (stereo unspecified) | inactive | inactive | inactive | inactive | inactive | inactive | inactive | inactive | inactive | inactive | inactive | inactive | inactive | inactive | – | inactive | inactive | inactive | inactive | – |
| COc1cc2c(cc1OC)[C@@H](c1ccc3c(c1)OCO3)C(C)C(C)C2=O (stereo partly specified) | inactive | inactive | inactive | inactive | inactive | – | 26.3 µM (active) | inactive | inactive | 18.6 µM (active) | inactive | inactive | inactive | inactive | inactive | inactive | inactive | inactive | inactive | inactive |
| COc1cc2c(c(O)c1O)C(=O)c1c(coc1C)C2=O | inactive | inactive | inactive | 4.31 µM (active) | inactive | 11.8 µM (active) | inactive | 26.4 µM (active) | inactive | – | inactive | – | inactive | inactive | – | 27.2 µM (active) | inactive | – | – | 10.5 µM (active) |
| C=C1CC[C@@H](O[C@H]2C[C@@](O)([C@H](C)NC(=O)c3[nH]c(C)c(Cl)c3Cl)[C@H](O)[C@@H](C)O2)[C@@H]2C=C[C@H](C)C(/C(O)=C3/C(=O)[C@H](C(C)C)N([C@@H]4O[C@H](C)[C@H](OC(N)=O)[C@H](OC(C)=O)[C@@H]4OC)C3=O)[C@@H]12 (stereo partly specified) | inactive | inactive | inactive | inactive | inactive | – | inactive | inactive | inactive | inactive | inactive | inactive | inactive | inactive | – | inactive | inactive | inactive | inactive | 16.6 µM (active) |
| CC[C@H](C)[C@H]1NC(=O)[C@@H](NC(=O)C(C)C)[C@@H](C)OC(=O)[C@H](COC(=O)CNC(C)=O)NC(=O)[C@@H]([C@@H](C)O)NC(=O)[C@H](Cc2ccccc2)N(C)C(=O)[C@H](c2ccc(OC)cc2)NC1=O (Isobutyryl-T[d(aIle)][Phg(4-OMe)][NMeF][d(aThr)]S([Gly-Ac]); ester 1-C) | inactive | inactive | inactive | inactive | inactive | inactive | inactive | inactive | inactive | inactive | inactive | inactive | inactive | inactive | inactive | inactive | inactive | inactive | inactive | inactive |
| C=C[C@@]1(C)CC[C@@H]([C@H](C)C(=O)/C=C/C(C)(C)O)O1 | inactive | inactive | inactive | inactive | inactive | – | – | 23.5 µM (active) | inactive | – | inactive | inactive | inactive | inactive | inactive | inactive | inactive | inactive | inactive | inactive |
| C[C@]12CC[C@]3(C1)[C@H](CC2=O)C[C@@H](OC(=O)c1ccccc1)[C@H]1[C@](C)(C(=O)O)CCC[C@@]13C | inactive | inactive | inactive | inactive | inactive | – | inactive | inactive | – | inactive | inactive | inactive | inactive | inactive | inactive | – | inactive | 6.6 µM (active) | inactive | inactive |
| C=CC(CCCCC)C1C(=O)NC(=O)C1C(=O)C1C(/C=C/C)C=CC2CC(C(=O)O)CC(C)C21 (stereo unspecified) | inactive | inactive | inactive | – | inactive | inactive | inactive | inactive | inactive | inactive | inactive | inactive | inactive | inactive | – | inactive | inactive | 23.4 µM (active) | – | – |
| C=C1CC[C@@H](Br)C(C)(C)[C@]12CC=C(C)C(=O)C2 | inactive | inactive | inactive | inactive | inactive | inactive | inactive | inactive | inactive | – | inactive | inactive | inactive | inactive | inactive | inactive | inactive | inactive | inactive | – |
| C/C=C(/C)c1cc(O)c(C)c2c1Oc1cc(O)cc(C)c1C(=O)O2 | inactive | inactive | inactive | inactive | inactive | inactive | – | inactive | inactive | inactive | inactive | inactive | inactive | inactive | – | – | inactive | – | inactive | 10.5 µM (active) |
| CC(C)=CCC[C@]12c3cc4c(cc3CC[C@@]1(C)[C@H](C)CC[C@@H]2O)[nH]c1ccccc14 | inactive | inactive | inactive | inactive | inactive | inactive | inactive | inactive | inactive | inactive | inactive | inactive | inactive | inactive | inactive | inactive | inactive | – | inactive | 20.9 µM (active) |
